High-throughput results (PubChem BioAssay)
Compounds with a hit are over-represented: about 2% of the library has one in this group of screens.
aSyn yeast inh: rescues yeast growth from alpha-synuclein toxicity; 370,000 tested, 0.14% active; Yeast expressing alpha-synuclein, growth rescue, BacTiter-Glo, 24 h; Potency, µM (doses to about 46.1 µM), for inactives: top-dose growth rescue (activation), hits mostly activators; AID 652106; also: % of control where 0% means no effect; nearly all actives have a fitted effect of over 65% in size
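Rescue of yeast growth: cells expressing toxic alpha-synuclein, induced in galactose at OD600 0.02, incubated with compound 24 h at 30 C. ATP luminescence quantified growth; inhibitors of toxicity appear as activators.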
Rango complex inh: prevents formation of the Rango-importin beta complex. Q14974. Rango CFP/YFP FRET sensor + importin beta, 45 min. Potency, µM (series often up to 92.2 µM), for the others: top-dose inhibition of complex formation. 340,000 tested, 0.031% active; calls by dose curve;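 also: 0% = DMSO wells and 100% = buffer wells lacking importin beta; nearly all actives have a fitted effect of over 15% in size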
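FRET biosensor Rango (snurportin 1 IBB between N-terminal EYFP and C-terminal Cerulean), 50 nM in PBS/1 mM DTT/0.02% Tween-20/0.1% BSA, preincubated 5 min RT with compound; 0.125 microM importin beta added, 45 min RT, CFP/YFP FRET ratio read.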
TDP-43 yeast inh: rescues yeast growth from TDP-43 toxicity. TDP-43 expressing yeast growth rescue, BacTiter-Glo, 24 h. AID 652104. Potency, µM (series often up to 46.1 µM), inactives show at the top dose growth rescue (activation), hits mostly activators. 410,000 tested, 1.8% active; also: % of control where 0% means no effect; nearly all actives have a fitted effect of over 50% in size
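Growth rescue of TDP-43-toxic yeast measured as ATP luminescence (BacTiter-Glo). Cells grown to mid-log in raffinose, induced in galactose at OD600=0.02, exposed to compound 24 hr at 30 deg C.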
Abeta rescue: compounds reversing amyloid beta toxicity in yeast; yeast expressing A-beta42, growth rescue, OD600, 48 h; response scale: 0% DMSO, 100% iron-clioquinol control; Potency, µM (top dose mostly 46.1 µM), hits mostly activators; 410,000 tested, 0.063% active; also: nearly all actives have a fitted effect of over 55% in size
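Yeast growth medium received pinned compounds, then yeast cells expressing toxic A-beta were added; plates incubated at 30 C for 48 hr. Growth read as absorbance at 600 nm, normalized to DMSO and equimolar FeCl3 plus clioquinol controls.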
Rango dissoc inh: prevents RanGTP from dissociating the Rango-importin beta complex | O95149+P62826 | Biochemical FRET Rango-importin beta, RanGTP-induced dissociation | Potency, µM (doses to about 46.1 µM), for inactives: at the top dose activity change, negative = inhibition | 340,000 tested, 0.071% active | AID 540253; calls by dose curve; also: % of control where 0% means no effect; nearly all actives have a fitted effect of over 45% in size
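Rango FRET biosensor (snurportin-1 IBB flanked by N-terminal EYFP and C-terminal CFP10) at 0.1 uM, with 0.25 uM importin beta in PBS, 1mM DTT, 0.02% Tween-20, 0.1% BSA. 0.6 uM Ran, 2mM GTP and 0.2 uM RCC1 were then added for 45 min at room temperature. Inhibition read as loss of FRET rise.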
S-ASM inh: inhibitors of human secretory acid sphingomyelinase | placental ASM, HMU-PC fluorogenic substrate, 60 min | Potency, µM (series often up to 57.5 µM), for inactives: top-dose activity change, negative = inhibition, most hits filed as inhibitors | AID 504937 | 340,000 tested, 0.006% active | P17405
Target sequence (P17405 47-631 limits assumed): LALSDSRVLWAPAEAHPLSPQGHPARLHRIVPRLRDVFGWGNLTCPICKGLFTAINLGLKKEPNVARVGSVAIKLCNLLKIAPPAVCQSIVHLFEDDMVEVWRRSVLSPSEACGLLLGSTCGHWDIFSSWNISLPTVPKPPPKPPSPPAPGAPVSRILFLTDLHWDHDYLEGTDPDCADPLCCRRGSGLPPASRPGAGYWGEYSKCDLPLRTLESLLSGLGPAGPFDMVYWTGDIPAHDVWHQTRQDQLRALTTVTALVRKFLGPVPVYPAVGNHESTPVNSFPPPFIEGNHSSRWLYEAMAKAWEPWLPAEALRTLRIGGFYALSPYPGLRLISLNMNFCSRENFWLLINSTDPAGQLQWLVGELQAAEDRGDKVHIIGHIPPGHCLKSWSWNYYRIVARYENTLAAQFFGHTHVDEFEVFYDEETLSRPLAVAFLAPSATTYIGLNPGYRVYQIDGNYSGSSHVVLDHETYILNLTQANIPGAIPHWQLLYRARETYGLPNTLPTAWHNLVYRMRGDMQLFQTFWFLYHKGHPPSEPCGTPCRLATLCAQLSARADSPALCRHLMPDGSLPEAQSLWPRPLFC
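qHTS format. ASM enzyme prepared from human placenta hydrolyses the fluorogenic substrate HMU-PC0 (9 uM final) over 60 min at 37 °C after a 10 min compound preincubation.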
* hit, by the source's call; i = inactive; ? = inconclusive; · = no result shown; [ ] = remark or other dose. Unless noted, calls follow the shape of the dose curve; as a rule, active = well fitted curve in the direction sought with a large enough effect; inconclusive = small, poorly fitted or top-dose-only effect, or another doubt; inactive = no such curve, though single readings can be large; an effect the other way counts as inactive or inconclusive. Potency is read from the fitted curve at half-maximal effect.

SMILES	aSyn yeast inh	Rango complex inh	TDP-43 yeast inh	Abeta rescue	Rango dissoc inh	S-ASM inh
O=S(=O)(NCC(c1ccco1)S(=O)(=O)c1cccs1)c1ccc(F)c(C(F)(F)F)c1 (stereo not given)	·	·	0.89µM*	i	·	·
CCc1cc(C(=O)N2CCN(S(=O)(=O)c3ccccc3F)CC2)sc1C	14%	2%	22µM*	i	-17%	1%
CCOc1ccc(/C=C/c2ccnc3ccccc23)cc1OCC	10%	·	·	·	·	·
N#C/C(=C\c1ccc(OC(F)F)cc1)C(=O)N1CCCCC1	13µM*	-1%	?	i	-2%	1%
O=C(CNc1cccc(Cl)c1)NNC(=S)NCc1ccccc1	-4%	0%	-14%	i	0%	-4%
C=C1C=C(C(F)(F)F)n2ncc(C(=O)NCc3ccc(F)cc3)c2N1	-6%	·	·	·	·	·
Cc1cc(C)c2c(CN3CCCCC3)cc(=O)oc2c1	-8%	0%	-11%	i	-12%	-14%
O=C(CSc1cnc2ccccc2n1)c1ccc(F)cc1	3%	4%	18µM*	i	-4%	-5%
Nc1c2ccccc2nc2ccccc12	13%	?	-23%	i	?	i
CCOc1cccc(NC(=O)C2CC(=O)N(C)C(=Nc3cccc(F)c3)S2)c1 (stereo not given)	?	0%	?	i	-2%	?
Cc1cc(C)nc(Nc2nc3ccccc3s2)n1	0%	-1%	24%	i	2%	0%
COc1ccc2nc(N(Cc3cccnc3)C(=O)Cc3ccccc3)sc2c1	·	·	32µM*	i	·	·
CC(OC(=O)c1ccccc1OCC(=O)Nc1ccc(Br)cc1)C(=O)NC1CCCC1 (stereo not given)	-1%	·	·	·	·	·
O=C1CCC(c2ccccc2)=NN1	0%	1%	-4%[9.22 µM]	i	1%	0%
O=C(c1ccc(Cl)cc1)c1cc(-c2ccccn2)c(N2CCOCC2)s1	5%	?	14µM*	i	?	18%
COc1ccccc1N1CCN(C(=O)C(CCSC)NS(=O)(=O)c2ccc3c(c2)oc(=O)n3C)CC1 (stereo not given)	·	·	-6%	i	·	·
Cc1nc2cc(Cl)c(Cl)cc2n1-c1ccccn1	-3%	-2%	13µM*	i	13%	58%
O=C(C(=O)N1CCN(c2ccccc2Cl)CC1)c1c[nH]c2ccccc12	18µM*	0%	22µM*	·	18%	-6%
OCCN(CCO)c1nc2ccccc2[nH]1	3%	?	0%	i	-15%	4%
NC(=S)NN=C1CCC(C2CCCCC2)CC1 (stereo not given)	-8%	2%	18%	3.2µM*	5%	8%
O=C(CSc1nnc(-c2ccc(F)cc2)o1)Nc1ccccc1N1CCOCC1	?	-2%	22µM*	i	?	1%
O=C(COc1ccccc1)NNC(=O)c1ccc(Cl)cc1	-1%[1.84 µM]	5%	4%	i	1%	-1%
CCOC(=O)C1CCN(C(=O)c2ccc(C)c(NC(=O)c3nsc4ccccc34)c2)CC1	·	·	35µM*	i	·	·
COc1cnc(-c2ccccn2)nc1Sc1ccccc1Cl	3%	7%	?	11µM*	-2%	-4%
CC(=O)Nc1cccc(C(=O)OCC(=O)NC(=O)Cc2ccccc2)c1	1%	3%	-2%	i	11%	-3%
SMILES	aSyn yeast inh	Rango complex inh	TDP-43 yeast inh	Abeta rescue	Rango dissoc inh	S-ASM inh
Fc1ccccc1-c1nc(NCC2CC2)nc2ccsc12	8%	·	22µM*	i	·	·
C/C(=N\Nc1cc(C(F)(F)F)ccc1Cl)c1ccccc1O	0%	0%	24%	i	-11%	-10%
CCN1CCC(N(Cc2cccc(OC)c2)C(=O)Nc2ccc(C)cc2Cl)CC1	·	·	2%	i	·	·
Cc1cccc(NC(=O)c2nc[nH]c2C(=O)N[C@@H](CC(C)C)C(=O)OC(C)(C)C)c1	-2%	3%	24%	6.3µM*	-2%	-22%
COc1ccc(Cl)cc1N(C)C(=O)Cn1cnc2sc(C)c(S(=O)(=O)N3CCN(c4ncccn4)CC3)c2c1=O	·	·	22%	i	·	·
CCOc1ccc(C(=O)CCC(=O)N(CC)CC(=O)NCc2cccs2)cc1	-2%	0%	-9%	i	4%	8%
COc1cccc(C(C)(O)c2nc(/C=C/c3ccccc3)cs2)c1 (stereo not given)	?	·	25µM*	i	·	·
CC1CN(C(=O)/C=C/c2ccc([N+](=O)[O-])s2)CC(C)O1 (stereo not given)	3%	-4%	-6%[9.22 µM]	i	-27%	-3%
Cc1nc(N2CCCC2)c2c(C(=O)N3CCN(c4cccc(C)c4C)CC3)c(C)oc2n1	·	·	?	i	·	·
Cc1cnn(C(=S)NCCc2ccccc2)c1	-11%	-2%	11µM*	i	11%	1%
COc1ccc(C2=Nn3c(nnc3-c3ccco3)SC2)cc1	7%	-1%	22µM*	i	-7%	-2%
O=C1N/C(=N\N=C\c2ccccn2)SC1Cc1cccc(SC(F)F)c1 (stereo not given)	5µM*	0%	29%	?	1%	-2%
O=C(O)c1ccc(Nc2nc(-c3ccccc3)nc3ccccc23)cc1	-18%	-1%	22µM*	i	21%	1%
Cn1nc(C(=O)N2CCN(c3ccccc3F)CC2)c2c1-c1ccccc1SC2	·	·	18µM*	i	·	·
CCOC(=O)n1c(=O)n(Cc2ccccc2Cl)c2ccccc21	11%	0%	7%	i	3%	-2%
O=c1c(Cl)cc(Cl)nn1-c1ccccc1	-1%	?	25µM*	i	30%	2%
N=C1SCC(=O)N1c1ncc(Cc2ccc(F)cc2)s1	10%	6%	10µM*	?	2%	0%
O=c1[nH]c(=O)n(C(c2ccccc2)(c2ccccc2)c2ccccc2)cc1N(CCO)CCO	18%	-1%	20µM*	i	2%	4%
CCOC(=O)Cn1c(=O)n(-c2ccc(Cl)cc2)c2nc(-c3ccc(Cl)cc3)nc(C(N)=O)c21	-3%	·	-2%	i	·	·
Cc1ccc(C2=NS(=O)(=O)N(C)C(C(=O)Nc3ccc(F)cc3F)=C2)cc1	6%	-1%	6%	i	-3%	-8%
CN(C)S(=O)(=O)c1cccc(C(=O)NC2CCSc3ccccc32)c1 (stereo not given)	9%	-2%	-1%	i	-18%	-3%
Cc1cccc(-c2nc(SCC(=O)NCc3ccco3)c3c(=O)n(C)c(=O)n(C)c3n2)c1	·	·	25%[9.22 µM]	i	·	·
Clc1ccc2nc(-c3ccco3)c(Cc3ccsc3)n2c1	17%	·	-26%	i	·	·
